Most compounds without a hit are left out; they make up all but 7.1% or so of the library.
ATXN2 expr inh: reduces ATXN2 reporter expression in HEK-293 cells. Potency, µM (doses to about 57 µM), for the others: at the top dose activity change, negative = inhibition, most hits filed as inhibitors. HEK-293 ATXN2-luciferase reporter, luminescence, 24 h. 360,000 tested, 0.72% active; also: potency is read from the fitted curve at half-maximal effect; % is scaled to controls: 0 for no effect and ±100 for the full control effect; nearly all actives have a fitted effect of over 55% in size
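ATXN2-luciferase reporter cells (luciferase flanked by upstream and downstream ATXN2 gene portions) were treated 24 h at 37 °C with compounds at up to 57 uM. SteadyGlo luminescence gave expression; GF-AFC fluorescence gave viability.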
SW480 rerep: inducers of DNA re-replication in SW480 colon cancer cells; SW480 DNA re-replication, Hoechst DNA content imaging, 48 h; Potency, µM (titrated, usually from 46.1 µM), inactives show at the top dose re-replication activation, actives largely listed as activators; AID 624297; 340,000 tested, 1.8% active; also: potency is read from the fitted curve at half-maximal effect; % of control where 0% means no effect; nearly all actives have a fitted effect of over 55% in size
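Image-based DNA-content assay: after two days of treatment, nuclei were labelled with the DNA dye Hoechst and imaged, and hits were compounds raising the count of nuclei showing high fluorescence intensity.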
PINK1 expr mod: changes PINK1 expression. PINK1 immunofluorescence, high-content cytometry, 24 h. Potency, µM (top dose mostly 76.6 µM), inactives show at the top dose activation (PINK1 increase), most hits filed as activators. 410,000 tested, 0.2% active; active = well fitted activation curve with a large enough effect; inconclusive = small, poorly fitted or top-dose-only effect; cell line not stated here; also: potency is read from the fitted curve at half-maximal effect; % of control where 0% means no effect; nearly all actives have a fitted effect of over 65% in size
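A stable cell line was treated with compounds at 5 concentrations for 24 hours, with CCCP as control. PINK1 levels and mitochondrial localization were measured by immunofluorescence with mitochondrial, cell and nuclear markers after fixation, read by laser-scanning cytometry.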
S2 tox: viability counter-screen for ATXN expression inhibitors; 400,000 tested, 0.49% active; S2 cells (HEK-293 line with an ATXN2-luciferase reporter) viability, CellTiter-Fluor protease fluorescence, 24 h; Potency, µM (top dose mostly 56.7 µM), hits mostly cytotoxic; AID 651635; also: potency is read from the fitted curve at half-maximal effect; nearly all actives have a fitted effect of over 40% in size
MCF10A rereplic: DNA re-replication induction in MCF 10a cells; Potency, µM (titrated, usually from 46.1 µM), for the others: at the top dose activity, positive = re-replication, usual class: activators; 350,000 tested, 2.9% active; MCF 10A DNA re-replication, Hoechst nuclear intensity, 48 h; also: potency is read from the fitted curve at half-maximal effect; % of control where 0% means no effect; nearly all actives have a fitted effect of over 50% in size
IL-1B inflam inh: inflammasome signaling inhibition, IL-1 beta readout; THP-1 LPS/ATP IL-1B secretion, AlphaLISA, 16 h; hits give low values; activity change, % at 57.5 µM; 360,000 tested, 4.7% active; AID 743279; in the data active = activity change below about -50%; inconclusive = mostly about -30% to -49%; also: % is scaled to controls: 0 for no effect and ±100 for the full control effect
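THP-1 cells pretreated 1 hr with compounds (up to 57.5 uM final), then stimulated with LPS (250 ng/mL final) plus ATP (1.25 mM final); secreted IL-1B measured by AlphaLISA after 16 hr, decreased signal indicating inhibition.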
An asterisk follows results filed as active; i = inactive; ? = inconclusive; · = no result shown; [ ] = remark or other dose. Unless noted, calls follow the shape of the dose curve; as a rule, active = well fitted curve in the direction sought with a large enough effect; inconclusive = small, poorly fitted or top-dose-only effect, or another doubt; inactive = no such curve, though single readings can be large; an effect the other way counts as inactive or inconclusive.

SMILES	ATXN2 expr inh	SW480 rerep	PINK1 expr mod	S2 tox	MCF10A rereplic	IL-1B inflam inh
CC(C)(C)CC(C)(C)Nc1c(-c2ccc(O)cc2)nc2cnccn12	-14%	8%	-3%[38.3 µM]	i	28%	-15
Nc1ccc2cc3[nH]c4cc(N)ccc4c3nc2c1	?	3.3µM*	7%	·	18µM*	-109*
COc1cc2sc3cc(NCC[C@@H]4CCCN4C)ccc3c(=O)c2cc1OC	-12%	?	-1%	i	?	-60*
CCCCNC(=O)/C(C#N)=C/c1ccc(F)cc1F	·	1%	0%	i	?	-90*
COc1cccc(CN2CCCN(Cc3ccc(F)cc3)S2(=O)=O)c1	·	·	1%	·	·	·
Cc1ccccc1OCc1nc2ccccc2c(=O)n1/N=C/c1c[nH]c2ccccc12	-29%	?	7%	i	16µM*	9
COc1ccc(C(=O)Nc2ncc3c(n2)CC(C)CC3=O)cc1 (stereo unspecified)	16%	-13%	2%	i	-5%	-13
O=C(NCCc1ccccc1)c1cccs1	-3%	-1%	-1%	i	4%	0
COc1ccc(C(=O)COC(=O)C2CCN(c3ccc(C(F)(F)F)cn3)CC2)c(OC)c1	2%	4%	0%	i	2%	17
Cc1ccc(NC(=O)COC(=O)c2cccc3c2C(=O)c2ccccc2C3=O)c(C)c1	?	?	2%	?	?	-20
C(=N\Nc1nc2ccccc2[nH]1)/c1cccs1	52%	0%	1%	i	1%	-71*
CCN1C(=O)[C@H]2[C@@H](c3ccc(-c4ccc(F)cc4)c(OC)c3)N3CCCC[C@@]3(C(=O)OC)[C@H]2C1=O	-32%	27%	9%	?	?	-74*
CC[C@@]1(c2ccccc2)C(=O)N(C(=O)OC)N1C(=O)OC	6%	4%	2%	?	?	?
CC(C)=CCC1C(=O)N(c2ccccc2)N(c2ccccc2)C1=O	?	?	·	i	30µM*	·
COc1ccc2c(c1)CCCN2C(N)=Nc1ccc(Cl)cc1	?	-11%	1%	i	-3%	-63*
CCOC(=O)N1CCC(n2c(=O)[nH]c3cc(Cl)ccc32)CC1	?	·	·	i	·	·
O=C(Nc1nnc(SCc2ccc(F)cc2)s1)C1Cc2ccccc2CN1C(=O)c1ccco1 (stereo unspecified)	22%	2%	-1%	i	?	-78*
COc1ccc(CNC(=O)COc2cc3c(c4oc(=O)cc(C)c24)CCC(C)(C)O3)cc1	-20%	-1%	4%	i	?	?
CCCOc1ccc(N2C(=O)CC(N3CCC(C(=O)OCC)CC3)C2=O)cc1 (stereo unspecified)	3%	2%	6%[38.3 µM]	i	15µM*	20
CCc1nc2c(OCCOc3ccc(F)cc3)cccn2c1N(C=O)Cc1ccccc1	0%	·	0%	i	·	-59*
O=C(c1cnn(-c2nccc(-c3ccccc3F)n2)c1C1CC1)N1CCCCC1c1cccnc1 (stereo unspecified)	·	·	0%	i	·	·
Cc1cc(C)n2nc(-c3ccc(Cl)cc3)cc2n1	·	-14%	0%	i	-4%	29
O=c1c2ccccc2nc2n1CCN2Cc1ccc(Cl)cc1	-12%	-13%	·	i	-6%	-78*
CC1CCCN(CCCNC(=O)c2ccc3c(c2)N(Cc2ccccc2F)C(=O)c2ccccc2S3(=O)=O)C1 (stereo unspecified)	?	?	0%	?	-2%	-65*
CCN(c1ccccc1)S(=O)(=O)c1ccc(Cl)c(NC(=O)CN2CCN(C)CC2)c1	-8%	12%	2%	i	16µM*	1
SMILES	ATXN2 expr inh	SW480 rerep	PINK1 expr mod	S2 tox	MCF10A rereplic	IL-1B inflam inh
O=C1OCCN1C(=O)[C@H]1[C@H](c2ccccc2)C(c2ccc(F)cc2)=NN1c1ccc(Br)cc1	-3%	23µM*	1%	·	9.2µM*	-16
CC[C@H](C)[C@@H](CN[C@H](C)CNC)NCCC(c1ccccc1)c1ccccc1	?	-9%	-1%	32µM*	?	0
Cc1cc(C)cc(-n2cnc3cc(C(=O)NC4CCCCCC4)ccc32)c1	·	·	1%	·	·	·
CSC1=NC(C)(C)C=C(/C=C/c2ccc(Cl)cc2)N1	?	0.65µM*	-2%	?	16µM*	-101*
O=c1c2ccccc2ncn1-c1ccc(Br)cc1[N+](=O)[O-]	1%	5.8µM*	0%	?	?	82
Cc1ccc(CSc2nc3cccnc3n2Cc2ccc(C(=O)NCCc3cccs3)cc2)cc1	·	·	4%	·	·	·
COc1ccc(Cn2nnnc2CN2CCC(O)(c3ccc(F)cc3)CC2)cc1	-16%	-6%	0%	i	-4%	-7
CCOC(=O)N1CCc2c(sc3c2c(=O)n(-c2ccc(CC)cc2)c(=O)n3CC(=O)Nc2ccc(C)cc2)C1	·	·	1%	·	·	·
CCOc1ccccc1C1C(C(=O)Nc2ccccc2)=C(C)Nc2c(C(=O)Nc3ccc(F)cc3)cnn21 (stereo unspecified)	-1%	·	0%	i	·	·
COc1ccc(-c2cc(C(=O)N3CCN(S(=O)(=O)c4ccc(C)cc4)CC3)[nH]n2)cc1	-3%	7%	0%	i	3%	-20
CN(C)c1ccc(/C=C/c2cccc[n+]2[O-])cc1	-19%	?	-1%	·	-36%	·
Cc1ccc(-c2nc3ccccc3o2)cc1NC(=S)NC(=O)/C=C/c1ccco1	1%	8.2µM*	4%	i	7.3µM*	-2
CCOc1ccc(N2C(=O)CC(Sc3nc(CC(C)C)ccc3C#N)C2=O)cc1 (stereo unspecified)	-3%	5.8µM*	2%	i	?	-1
O=C(NCc1ccccc1C(F)(F)F)C1CC(c2ccccc2[N+](=O)[O-])=NO1 (stereo unspecified)	8%	-40%	1%	i	4%	0
CC(=O)Nc1nc(-c2ccccc2)c(-c2ccccc2)o1	·	0%	-1%	i	-4%	-66*
CC(=O)N1CCCC(c2cc(C(=O)Nc3ccccc3)no2)C1 (stereo unspecified)	?	·	1%	i	·	2
CCC(=O)Oc1ccc(C(=O)Nc2ccc3c(c2)C(=O)N(C2CCCCC2)C3=O)cc1	-3%	?	12%[38.3 µM]	i	23µM*	5
Cc1ccsc1C(=O)N1CCC1(C)C(=O)NS(=O)(=O)c1ccc(C#N)cc1 (stereo unspecified)	6%	·	1%	i	·	-1
CC(C)OC(=O)/C(C#N)=C/c1ccc(-c2ccc(SC(F)F)cc2)o1	-8%	18%	14%	i	16%	-1
C=CCn1c(C)cc(-c2csc(NCC)n2)c1C	?	?	?	?	?	-55*

Screening data deposited in PubChem BioAssay by National Center for Advancing Translational Sciences (NCATS).
